# KCNQ2 enhance: potentiators of rat KCNQ2 potassium channel. Potassium voltage-gated channel subfamily KQT member 2 (Rattus norvegicus), O88943. CHO-K1 KCNQ2, FluxOR thallium flux fluorescence; hits give high values. B-score at 10 µM. actives 0.54% (n = 310,000). AID 2239, 2010;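 active = fluorescence ratio B-score at least 3 SD of library B-scores, with initial fluorescence B-score within 3 of them, cut at about 5.3 in these data; same plate scores as AID 2156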;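 also: B-score of peak minus minimum over baseline fluorescence ratio after K+ and Tl+ stimulus; positive B-score means potentiation of KCNQ2 with more thallium influx and brighter signal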
# KCNQ2 block: rat KCNQ2 potassium channel inhibitors, primary screen, cell-based, CHO-K1, FluxOR thallium flux, B-score; Potassium voltage-gated channel subfamily KQT member 2 (Rattus norvegicus), O88943; 20 min; hits give low values; actives 1.1% (n = 310,000); B-score at 10 µM;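 active = fluorescence ratio B-score at most minus 3 library SDs, with starting brightness B-score within 2 library SDs, cut at about -5.5 in these data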
# Kir21 confirm: mouse Kir2.1 channel blockers, retest, confirmation, cell-based, FluxOR thallium flux, duplicate; shares compounds with KCNQ2 enhance; Kir2.1-expressing cells, FluxOR thallium flux fluorescence; hits give low values; Tl flux remaining, % of negative control (hits give low values), % at 10 µM; actives 41% (n = 2,300);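 active = Primary-screen hit whose thallium flux fell at least 3 control SD below untreated wells in both duplicates, with normal baseline fluorescence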;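 also: 0% = blank wells without stimulus and 100% = stimulated no-compound controls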
# Target sequence (P35561 whole entry, looked up): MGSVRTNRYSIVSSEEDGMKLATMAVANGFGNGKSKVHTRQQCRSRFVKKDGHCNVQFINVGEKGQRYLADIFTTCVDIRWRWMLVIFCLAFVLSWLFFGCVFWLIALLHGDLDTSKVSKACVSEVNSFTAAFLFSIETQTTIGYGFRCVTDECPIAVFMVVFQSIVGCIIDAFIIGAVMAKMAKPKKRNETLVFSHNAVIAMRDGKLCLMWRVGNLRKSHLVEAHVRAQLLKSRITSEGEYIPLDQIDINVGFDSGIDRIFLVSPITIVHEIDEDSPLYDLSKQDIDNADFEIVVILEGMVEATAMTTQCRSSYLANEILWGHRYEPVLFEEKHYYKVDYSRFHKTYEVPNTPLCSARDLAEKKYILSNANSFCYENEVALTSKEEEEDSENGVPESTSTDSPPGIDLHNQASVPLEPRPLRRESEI
# HEK293 Tl flux: counter-screen for Kir2.1 inhibitors: effect in parental HEK293 cells; FluxOR signal as % of negative control (100 = no effect), % at 10 µM; shares compounds with KCNQ2 enhance; AID 2105; actives 19% (n = 2,300); FluxOR thallium flux fluorescence; 0% = unstimulated blank wells;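 active = dye signal at least 3 control SD above or below untreated wells in both duplicates, raw fluorescence within 3, either direction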;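 also: percent is based on the flux ratio of peak minus minimum fluorescence over baseline F0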
# CHO-K1 ctr: nonspecific thallium flux increase in parental CHO-K1, confirmation, counter-screen for KCNQ2 potentiator project, cell-based, FluxOR thallium flux, duplicate; shares compounds with KCNQ2 enhance; parental CHO-K1 cells, FluxOR thallium flux fluorescence; zero = vehicle mean+3SD, 100% = vehicle-minus-blank window; activity increase over 3SD of controls, % at 10 µM; actives 43% (n = 1,200); AID 2282, 2010;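 active = signal rise of at least 3 SD above the untreated control mean, in both duplicate wells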;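 also: counter screen of KCNQ2 potentiator hits so any rise reflects channel-independent effects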
# KCNQ1 sel pot: human KCNQ1 channel potentiation off-target, confirmation, selectivity assay for KCNQ2 potentiator project, cell-based, CHO, FluxOR thallium flux; shares compounds with KCNQ2 enhance; CHO KCNQ1 stable, FluxOR thallium flux fluorescence; beyond 3SD, as % of vehicle-control signal; activation over 3SD threshold, % at 10 µM; actives 28% (n = 1,200); AID 2283, 2010;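 active = fluorescence ratio rise of at least 3 SD of vehicle wells above their mean, in both replicate wells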;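 also: 0% = vehicle mean plus 3 SD and 100% = vehicle minus unstimulated blank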
# KCNQ2 pot conf: rat KCNQ2 channel potentiators, confirmation, cell-based, CHO, FluxOR thallium flux, duplicate. shares compounds with KCNQ2 enhance. potentiation, less the hit threshold, % at 10 µM. actives 68% (n = 1,200). AID 2287, 2010. CHO-KCNQ2 cells, FluxOR thallium flux fluorescence;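 active = fluorescence ratio rising 3 SD or more over the vehicle control mean in both replicates, plus primary screen hit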;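 also: peak minus minimum thallium fluorescence divided by baseline after K/Tl stimulus; 0% = vehicle mean plus 3 SD and 100% = vehicle minus unstimulated blank difference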
# Kir2-1 sel: mouse Kir2.1 channel activation off-target, confirmation, selectivity assay for KCNQ2 potentiator project, cell-based, HEK293, FluxOR thallium flux | shares compounds with KCNQ2 enhance | HEK293 Kir2.1, FluxOR thallium flux fluorescence | activity over 3SD threshold, % at 10 µM | actives 2% (n = 1,200);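 active = fluorescence ratio rise of at least 3 SD above the vehicle-control mean, seen in both replicates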;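 also: 0% = vehicle mean plus 3 SD and 100% = vehicle minus no-stimulus blank window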
# KCNQ2 W236L pot: potentiators of retigabine-insensitive KCNQ2 W236L, mechanism study for KCNQ2 potentiator project, cell-based, rat KCNQ2 W236L, CHO, automated patch clamp; shares compounds with KCNQ2 enhance; automated patch clamp current; current increase over 3SD of negative controls (%), hits give high values, % at 25 µM; actives 10% (n = 940);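 active = current increase at least 3 SD of the untreated controls above them in both duplicate recordings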
# An asterisk follows results filed as active; i = inactive; · = not tested or not shown. This is a sample that favours compounds with a hit; in the whole collection about 1.6% have one here.
SMILES,KCNQ2 enhance,KCNQ2 block,Kir21 confirm,HEK293 Tl flux,others
Oc1ccc2ccccc2c1CN1CC=C(c2ccccc2)CC1,1.1,i,·,·,
O=P(Nc1ccccc1)(Oc1ccccc1)Oc1ccccc1,0.72,i,·,·,
Fc1ccc(CCNCc2ccc(Cl)c(Cl)c2)cc1,·,i,24%*,i,
CN1C(=O)NC(=O)[C@]2(Cc3ccccc3N3CCN(c4ccccc4)CC32)C1=O (stereo not given in full),·,i,·,·,
O=C([O-])c1ccc(-[n+]2c(-c3ccccc3)cc(-c3ccccc3)cc2-c2ccccc2)cc1,·,i,·,·,
Cc1cccc(CN2CCN(Cc3ccc(Cl)cc3)CC2)c1,·,i,24%*,i,
COc1cccc(-c2nn(CCC#N)cc2C(=O)Nc2ccccc2Cl)c1,·,i,·,·,
CCC(C)NC(=O)c1c(N)n(CC2CCCO2)c2nc3ccccc3nc12 (stereo not given),·,i,·,·,
Cc1cc(O)c2c3c(c(=O)oc2c1)CCC(C)C3 (stereo not given),·,i,·,·,
CCCCCSc1cc(OC)c(CCNC)cc1OC,1.4,i,43%*,i,
N=c1sccn1Cc1ccc(Cl)cc1Cl,1.7,i,·,·,
CC1CCN(CC#CCOc2ccc(Cl)cc2)CC1,·,i,·,·,
Cc1ccc(CN2CCN(Cc3ccccc3F)CC2)cc1,0.52,i,42%*,i,
COc1cc(C)c(CNCCc2c[nH]c3ccccc23)cc1C,·,i,40%*,i,
Oc1cccc2nc3ccccc3nc12,12*,i,i,i,CHO-K1 ctr=-14;KCNQ1 sel pot=-6;KCNQ2 pot conf=7.1*;Kir2-1 sel=-35;KCNQ2 W236L pot=i
CCN(CC)CCNC(=O)c1c(O)c2ccccc2n(Cc2ccccc2)c1=O,0.45,i,·,·,
CC/C(=C\C=C\[C@@H]1C=C[C@@H]2CCC[C@H]2[C@@H]1C(=O)c1ccc[nH]1)[C@@H]1O[C@@H]([C@@H](C)C(=O)O)CC[C@@H]1C,28*,i,·,·,CHO-K1 ctr=-14;KCNQ1 sel pot=-19;KCNQ2 pot conf=74*;Kir2-1 sel=-48;KCNQ2 W236L pot=i
CN1C(=O)C(=Cc2coc3ccccc3c2=O)C(=O)N(C)C1=O,·,i,·,·,
CSc1ccc(CN2CCN(C(=O)Cc3ccccc3)CC2)cc1,0.4,i,·,·,
CCOc1ccc(Cl)cc1CNCCc1ccccc1F,·,i,38%*,i,
CCc1ccc(CNCCc2ccc(F)cc2)cc1,·,i,·,·,
Cc1nc2sccc2c(=O)n1-c1ccccc1Cl,·,i,·,·,
CCOc1ccc(NC(=O)CCNC(=O)N2C[C@H]3C[C@@H](C2)c2cccc(=O)n2C3)cc1,1,i,·,·,
Cc1nc2ccccc2c(=O)n1-c1ccc(Br)cn1,·,i,·,·,
CCCCCn1c(=O)c(C(=O)NCCc2ccccc2)c(O)c2ccccc21,·,i,·,·,
SMILES,KCNQ2 enhance,KCNQ2 block,Kir21 confirm,HEK293 Tl flux,others
Cc1nn(Cc2ccccc2Cl)c(C)c1C(=O)OCC(=O)N1CC(C)OC(C)C1 (stereo not given),0.31,i,·,·,
CCc1ccc(CN2CCN(Cc3ccc(SC)cc3)CC2)cc1,·,i,27%*,i,
O=c1nc(/C=C/c2ccc(Cl)cc2Cl)cc(C(F)(F)F)[nH]1,2.2,i,·,·,
CC(NCc1ccc(Cl)cc1Cl)C(O)c1ccccc1 (stereo not given),·,i,16%*,i,
Cc1nc2ccccc2c(=O)n1-c1ccc(Br)cc1[N+](=O)[O-],7.4*,i,·,·,
CCCC(=O)NC(Oc1ccc(Cl)cc1Cl)C(Cl)(Cl)Cl (stereo not given),1.4,i,·,·,
CCOc1cccc(CNCCc2c(C)[nH]c3ccc(OC(F)(F)F)cc23)c1O,·,i,22%*,i,
CCCCC(=O)N/N=C/c1c(O)n(CCc2ccccc2)c(=O)[nH]c1=O,·,i,·,·,
CN(CC(=O)Nc1ccccc1-c1ccccc1)C1CCCCC1,-6.4,-6.4*,·,·,
Cc1ccc(C)c(NP(=O)(Oc2ccccc2)Oc2ccccc2)c1,0.73,i,·,·,
COc1ccc(N2C(=O)CC(N3CC=C(c4ccccc4)CC3)C2=O)cc1 (stereo not given),·,i,·,·,
CC(Cc1ccccc1)NC(=O)Cc1ccc(N(C)C)cc1 (stereo not given),·,i,·,·,
CN(C)[C@@H]1C(=O)C(C(N)=O)=C(O)[C@@]2(O)C(=O)C3=C(O)c4c(O)cccc4[C@@](C)(O)C3C[C@@H]12 (stereo not given in full),·,i,·,·,
CCOP(=O)(OCC)/C(C#N)=C/c1ccoc1,0.02,i,·,·,
COc1cccc(NP(=O)(Oc2ccc(Cl)cc2)Oc2ccc(Cl)cc2)c1,·,i,·,·,
COc1ccc(CNCCc2c[nH]c3ccccc23)c(OC)c1C,0.92,i,46%*,i,
Cc1cccc(CN2CCN(c3ccc(Cl)cc3)CC2)c1,·,i,·,·,
CCc1ccc(CNCCc2c[nH]c3ccccc23)cc1,·,i,18%*,i,
Cc1ccc(-c2cc(-c3ccccc3)cc(-c3ccccc3)[n+]2-c2ccccc2)cc1,·,i,18%*,59%*,
O=C(CCCN1CCC2(CC1)C(=O)NCN2c1ccccc1)c1ccc(F)cc1,6*,i,i,i,CHO-K1 ctr=5.3*;KCNQ1 sel pot=64*;KCNQ2 pot conf=17*;Kir2-1 sel=-40;KCNQ2 W236L pot=i
Fc1ccc(C(OCCN2CCCC2)c2ccc(Br)cc2)cc1 (stereo not given),·,i,45%*,i,
O=c1c2ccccc2nc(-c2cccs2)n1-c1ccccc1,·,i,·,·,
Cc1nc2ccccc2c(=O)n1-c1ccccc1[N+](=O)[O-],1.1,i,·,·,
N#Cc1ccccc1Cn1cc(C(=O)c2cccs2)c2ccccc21,·,i,·,·,
CCCCn1c(O)c(C(C)=NCCc2ccccc2)c(=O)[nH]c1=O,0.51,i,·,·,
